Compound activity: PubChem, several laboratories
IDE inh: cellular human IDE inhibition. 0.41% of 320,000 active. AID 434962. P14735. inhibition, % at 5.59 µM. HEK cells, FAbetaB cleavage, fluorescence polarization;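 active = percent inhibition above the average of all tested compounds plus 3 SD, set per screening campaign, cut at about 16% in these data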;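 also: IDE supplied by intact live HEK cells; FP after avidin binding of uncleaved biotin substrate so inhibition keeps polarization high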
MEX-5 binding: C. elegans MEX-5 TCR-2 RNA binding activity; Q9XUB2; MEX-5/FITC-TCR2 RNA binding, fluorescence polarization; stronger effect = lower value; activity score (negative = inhibition of binding), % at 10 µM; 0.38% of 300,000 active; AID 1832;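 active = inhibition past about -25% in most replicates, and total fluorescence under double the plate's negative control median, limit read from the data; inconclusive = replicates evenly split on the limit, or fluorescence at least double controls; inactive = too little inhibition in most replicates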
Target sequence (Q9XUB2 whole entry, looked up): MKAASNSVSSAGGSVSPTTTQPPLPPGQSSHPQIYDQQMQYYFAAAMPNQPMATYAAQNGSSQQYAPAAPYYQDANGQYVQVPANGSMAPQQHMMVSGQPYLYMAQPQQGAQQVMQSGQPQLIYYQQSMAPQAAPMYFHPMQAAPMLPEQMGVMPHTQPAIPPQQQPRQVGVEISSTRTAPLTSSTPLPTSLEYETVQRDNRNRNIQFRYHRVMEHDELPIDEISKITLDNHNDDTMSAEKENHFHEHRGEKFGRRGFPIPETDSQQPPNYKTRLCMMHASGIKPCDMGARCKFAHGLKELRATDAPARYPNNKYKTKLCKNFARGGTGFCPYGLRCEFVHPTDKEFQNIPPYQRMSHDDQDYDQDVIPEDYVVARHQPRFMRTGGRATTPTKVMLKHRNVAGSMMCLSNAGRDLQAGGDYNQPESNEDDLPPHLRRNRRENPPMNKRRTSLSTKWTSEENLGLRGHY
MCL1-BIM inh: inhibitors of human MCL1 binding to BIM-BH3 peptide. GST-MCL1 / FITC-Bim-BH3 fluorescence polarization. 0.68% of 320,000 active. Q07820. inhibition, % at 10.9 µM. AID 2057;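 active = inhibition above the mean inhibition of all tested compounds plus 3 SD, set per campaign, cut at about 40% in these data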;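 also: higher means more loss of mP so more displacement of Bim peptide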
GLD-1 RNA inh: GLD-1-TGE RNA interaction inhibition (C. elegans) | purified GLD-1 + fluorescein TGE RNA, fluorescence polarization | Q17339 | 0.44% of 320,000 active | inhibition, % at 5.96 µM;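 active = percent inhibition above a per-plate cutoff, the plate mean of test compounds plus 3 SD, cut at about 30% in these data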
BCLXL inh: inhibitors of human Bcl-xL. GST-Bcl-xL / FITC-Bim BH3 peptide fluorescence polarization. Q07817. 0.7% of 320,000 active. inhibition, % at 10.9 µM;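 active = inhibition above the mean of all tested compounds plus 3 SD, cutoff set per campaign, cut at about 30% in these data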;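 also: inhibitors lower millipolarization by displacing the labeled peptide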
Target sequence (Q07817 whole entry, looked up): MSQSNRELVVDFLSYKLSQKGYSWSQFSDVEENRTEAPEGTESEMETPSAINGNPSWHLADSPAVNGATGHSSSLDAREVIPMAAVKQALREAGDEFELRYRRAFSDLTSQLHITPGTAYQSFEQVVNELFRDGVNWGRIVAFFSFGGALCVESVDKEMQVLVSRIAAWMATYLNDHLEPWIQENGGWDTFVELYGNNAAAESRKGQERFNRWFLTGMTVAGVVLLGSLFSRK
IDE act: activators of human insulin-degrading enzyme in cells | activation, % at 5.96 µM | HEK cells, FAbeta-B cleavage, fluorescence polarization; 0% vehicle, 100% cell-free pure enzyme wells | AID 493087 | P14735 | 0.073% of 340,000 active;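 active = activation above the mean of all tested compounds plus 3 SD, set per screening campaign, cut at about 17% in these data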
Bcl-xL conf: counter-screen for MCL1 inhibitors: confirmation of human Bcl-xL inhibitors; shares compounds with MCL1-BIM inh; GST-Bcl-xL / FITC-Bim BH3 peptide FP binding; inhibition, % at 10.9 µM; 54% of 1,700 active; AID 2166;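 active = inhibition above a cutoff equal to the mean inhibition of all tested compounds plus 3 SD, cut at about 30% in these data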
MCL1 BIM confirm: MCL1-BIM-BH3 interaction inhibition, confirmation; inhibition, % at 10.9 µM; shares compounds with MCL1-BIM inh; 61% of 1,700 active; GST-MCL1 / FITC-Bim-BH3 fluorescence polarization;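 active = inhibition above the average of all tested compounds plus 3 SD, cut at about 40% in these data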
Of the large screens only hits and unclear results are named; the others gave an inactive call (follow-up assays come after a bar, where shown). This is a sample that favours compounds with a hit; in the whole collection about 1.5% have one here.

Cc1ccc(C2C3CN(C(C)C)CC=C3C(C#N)=C(N)C2(C#N)C#N)cc1 (stereo not given)	MEX-5 binding -27.9, MCL1-BIM inh 116.3, GLD-1 RNA inh 109.1, BCLXL inh 109.0 | Bcl-xL conf 59.4 | MCL1 BIM confirm 104.2
Cc1ccc(NC(=O)CCC(=O)NNC(=O)COc2ccc([N+](=O)[O-])cc2)c(C)c1	none (no result: IDE inh, MEX-5 binding, MCL1-BIM inh, GLD-1 RNA inh, BCLXL inh)
O=C(/C=C/c1ccco1)NC(=S)Nc1ccc(C(=O)O)cc1	MEX-5 binding -32.2, MCL1-BIM inh 66.7, BCLXL inh 34.4 | Bcl-xL conf inactive | MCL1 BIM confirm inactive
NS(=O)(=O)c1cc(C(=O)Nc2ccc3c(c2)CCC3)ccc1Cl	none
CC(=O)Oc1ccc2c(c1)Oc1cc(OC(C)=O)ccc1C21OC(=O)c2ccccc21	MCL1-BIM inh active, GLD-1 RNA inh 142.1, BCLXL inh 180.9, IDE act 42.2 (no result: MEX-5 binding) | Bcl-xL conf 153.9 | MCL1 BIM confirm 186.1
CCOc1ccccc1NC(=O)C1COc2ccccc2O1 (stereo not given)	none (no result: IDE inh, MCL1-BIM inh, GLD-1 RNA inh, BCLXL inh)
CN=c1scc(C)n1/N=C/c1ccc(O)c(O)c1O	MEX-5 binding -32.1, MCL1-BIM inh 58.1 | Bcl-xL conf 78.7 | MCL1 BIM confirm 121.0
Cc1ccc(C)c(S(=O)(=O)C(C#N)c2nc3ccccc3nc2N2CCCC2)c1 (stereo not given)	MCL1-BIM inh 78, GLD-1 RNA inh 51, BCLXL inh 77 | Bcl-xL conf inactive | MCL1 BIM confirm inactive
CC1C2C(c3ccccc3)N(C)C(=O)N(C)C2N(C)C(=O)N1C (stereo not given)	MCL1-BIM inh 55, BCLXL inh 55 | Bcl-xL conf 38 | MCL1 BIM confirm 45
COc1cccc(/C=N/N2CCOCC2)c1O	none
CC(=O)N1CCc2c(sc(NC(=O)c3ccc(S(=O)(=O)N(C)C)cc3)c2C#N)C1	MCL1-BIM inh 40.6 | Bcl-xL conf 37.7 | MCL1 BIM confirm inactive
O=S(=O)(O)c1cccc2c(N=Nc3ccc(O)c4ncccc34)cccc12	MEX-5 binding -92, MCL1-BIM inh 72, IDE act 36 | Bcl-xL conf 34 | MCL1 BIM confirm 82
O=C(CN1CCSCC1)N1CCc2[nH]c3ccc(Br)cc3c2C1	none (no result: IDE inh, MCL1-BIM inh, GLD-1 RNA inh, BCLXL inh, IDE act)
CC(C)(C)N1C(=O)c2ccc(C(=O)O)cc2C1=O	none
O=C1COc2ccc(C(=O)COC(=O)/C=C/c3ccc(Br)o3)cc2N1	MCL1-BIM inh 72.9 | Bcl-xL conf inactive | MCL1 BIM confirm 50.7
O=c1/c(=C/c2ccccn2)sc2nc3ccccc3n12	none
Cc1cc2cc(CCNC(=O)C3c4ccccc4Oc4ccccc43)c(=O)[nH]c2cc1C	none (no result: IDE act)
CC(C)(C)c1ccc(OCCC(=O)Nc2cccc(S(=O)(=O)NC3=NCCCCC3)c2)cc1	none (no result: IDE inh, MEX-5 binding, MCL1-BIM inh, GLD-1 RNA inh, BCLXL inh)
O=C(C1=C(O)C(=O)N(c2nc3ccc(Cl)cc3s2)C1c1ccco1)c1ccco1 (stereo not given)	MCL1-BIM inh 56.6 (no result: MEX-5 binding) | Bcl-xL conf inactive | MCL1 BIM confirm 47.6
Cn1nc([N+](=O)[O-])c(C(C#N)c2ccccn2)c(Cl)c1=O (stereo not given)	MCL1-BIM inh 60.0, BCLXL inh 47.7 | Bcl-xL conf inactive | MCL1 BIM confirm inactive
N#CC1=C(N)Oc2c(ccc3cccnc23)C1c1ccccc1 (stereo not given)	none (no result: MEX-5 binding)
NS(=O)(=O)c1cc(C(=O)NC2CCSc3ccccc32)ccc1Cl (stereo not given)	MEX-5 binding inconclusive, MCL1-BIM inh 79, BCLXL inh 34 | Bcl-xL conf inactive | MCL1 BIM confirm 70
Cc1ccc(C2CC(c3cccs3)=NN2C(=O)CSc2nc(=O)n3cc(C)ccc3n2)cc1 (stereo not given)	none
CN=c1scc(C)n1/N=C/c1cc(Br)c(O)c(OC)c1	none
O=C(N/N=C/c1ccccc1[N+](=O)[O-])c1cnccn1	none
Cc1cc(C)c(C#N)c(SCC(=O)Nc2nonc2N)n1	none
CSc1nnc(N2C(=O)C(O)=C(C(=O)c3ccco3)C2c2ccccc2)s1 (stereo not given)	MEX-5 binding -39.8, MCL1-BIM inh 53.5, GLD-1 RNA inh 54.3, BCLXL inh 54.0 | Bcl-xL conf 54.2 | MCL1 BIM confirm 69.6
O=C1CC(c2ccc3ccccc3c2)NN1 (stereo not given)	MCL1-BIM inh 42.1 (no result: MEX-5 binding) | Bcl-xL conf inactive | MCL1 BIM confirm inactive
CCOc1ccc(C(=O)NC(C(=O)NCCc2ccc(OC(F)F)cc2)C(C)C)cc1 (stereo not given)	none
N#Cc1c(SCC(=O)Nc2nccs2)sc2c(O)cc(=O)[nH]c12	MCL1-BIM inh 49.6 | Bcl-xL conf inactive | MCL1 BIM confirm inactive
COc1cccc(CN2c3ccc(Br)cc3C(=O)CS2(=O)=O)c1	none (no result: MEX-5 binding)
Cc1ccc(-c2cc(Cc3ccccn3)c(=O)[nH]n2)cc1	none
CC(=O)NC1=CC(=C[N+](=O)[O-])C=C1O	none (no result: IDE inh, MEX-5 binding, MCL1-BIM inh, GLD-1 RNA inh, BCLXL inh)
COc1ccc(NC(=O)CC2C(=O)N(c3ccc(OC)cc3)C(=O)N2Cc2ccc(OC)c(OC)c2)cc1 (stereo not given)	none
CC(=O)N1CC=C2C(C#N)=C(N)C(C#N)(C#N)C(CCc3ccccc3)C2C1 (stereo not given)	none
Cc1c2ccccc2nc2c(F)c(NCCO)c(F)c(F)c12	MEX-5 binding -30.7, MCL1-BIM inh active, GLD-1 RNA inh 83.0, BCLXL inh 157.3 | Bcl-xL conf active | MCL1 BIM confirm active
CC(C)(C)c1ccc(C(=O)Nc2cccc3ncccc23)cc1	MEX-5 binding -74, MCL1-BIM inh 90, GLD-1 RNA inh 64, BCLXL inh 81 | Bcl-xL conf 116 | MCL1 BIM confirm 143
CCCCN(C(=O)c1cccc(N2C(=O)c3ccccc3C2=O)c1)c1c(N)n(CC(C)C)c(=O)[nH]c1=O	none (no result: MEX-5 binding)
O=c1cc(CSc2nnc(Nc3ccccc3F)s2)nc2sccn12	none
C=CCOc1ccc(Br)cc1/C=C1/SC(=Nc2ccc(C(=O)O)cc2)NC1=O	none (no result: IDE inh, MEX-5 binding, MCL1-BIM inh, GLD-1 RNA inh, BCLXL inh)
COC(=O)c1ccccc1NC(=O)C1CCN(c2ncnc3c2nc2n3CCCCC2)CC1	none
